# From PMC7862700, “An all-to-all approach to the identification of sequence-specific readers for epigenetic DNA modifications on cytosine”
# Legend:
# Experiment in all cases: DAPPL (digital affinity profiling via proximity ligation, sequencing); 10 mM Tris-HCl pH 7.5, 50 mM NaCl, 1 mM DTT, 4% glycerol, room temperature, 30 min; GST-TFs on glutathione beads, 16-mer random dsDNA library, 0.1% formaldehyde crosslink after washing; high values mean tight binding
# Details in all cases: protein: recombinant; tags: N-terminal GST; dsDNA, one strand shown
# FLI1 = molecular target: T1, FLI1 (Homo sapiens, UniProt Q01543 1-452)
# T1 sequence: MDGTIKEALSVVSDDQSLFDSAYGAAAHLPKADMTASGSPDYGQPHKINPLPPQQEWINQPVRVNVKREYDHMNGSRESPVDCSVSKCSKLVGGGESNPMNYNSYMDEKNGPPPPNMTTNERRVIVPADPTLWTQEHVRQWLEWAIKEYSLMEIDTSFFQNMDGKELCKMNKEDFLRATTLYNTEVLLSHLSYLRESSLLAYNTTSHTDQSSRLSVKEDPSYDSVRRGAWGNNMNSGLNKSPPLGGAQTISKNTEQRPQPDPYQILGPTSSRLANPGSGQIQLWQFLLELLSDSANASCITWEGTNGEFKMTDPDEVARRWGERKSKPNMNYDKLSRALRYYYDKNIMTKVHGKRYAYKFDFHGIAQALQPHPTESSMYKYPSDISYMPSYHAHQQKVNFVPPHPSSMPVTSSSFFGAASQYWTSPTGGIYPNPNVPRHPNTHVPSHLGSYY
# Outline: (§1)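 Pools were built from human transcription factors expressed in yeast as GST fusions, captured on glutathione beads and DNA-barcoded, along with a tag-only sample. Incubation with 200 nmole of a 16-mer random double-stranded DNA library lasted 30 min at room temperature in Tris/NaCl/DTT/glycerol buffer, and was followed by washing, 0.1% formaldehyde crosslinking, proximity ligation, PCR amplification and Illumina NextSeq500 sequencing. Binding signal is the quotient of each hexamer's read frequency for a factor and its frequency for the tag-only sample.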
# ELK1 = molecular target: T2, ELK1 (Homo sapiens, UniProt P19419 1-428)
# T2 sequence: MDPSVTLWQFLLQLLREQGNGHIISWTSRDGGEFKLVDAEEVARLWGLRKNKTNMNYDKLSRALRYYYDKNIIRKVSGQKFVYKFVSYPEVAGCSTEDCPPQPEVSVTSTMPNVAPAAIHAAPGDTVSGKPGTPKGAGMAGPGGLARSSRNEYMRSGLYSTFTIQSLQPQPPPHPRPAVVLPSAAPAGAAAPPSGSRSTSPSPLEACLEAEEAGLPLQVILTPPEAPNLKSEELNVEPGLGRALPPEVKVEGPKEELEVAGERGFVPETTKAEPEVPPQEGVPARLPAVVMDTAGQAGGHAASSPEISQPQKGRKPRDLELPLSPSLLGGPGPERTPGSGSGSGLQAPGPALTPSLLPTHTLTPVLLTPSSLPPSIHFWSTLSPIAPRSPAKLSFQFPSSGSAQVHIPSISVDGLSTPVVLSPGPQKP
# Outline: as §1
# GABPA = molecular target: T3, GABPA (Homo sapiens, UniProt Q06546 1-454)
# T3 sequence: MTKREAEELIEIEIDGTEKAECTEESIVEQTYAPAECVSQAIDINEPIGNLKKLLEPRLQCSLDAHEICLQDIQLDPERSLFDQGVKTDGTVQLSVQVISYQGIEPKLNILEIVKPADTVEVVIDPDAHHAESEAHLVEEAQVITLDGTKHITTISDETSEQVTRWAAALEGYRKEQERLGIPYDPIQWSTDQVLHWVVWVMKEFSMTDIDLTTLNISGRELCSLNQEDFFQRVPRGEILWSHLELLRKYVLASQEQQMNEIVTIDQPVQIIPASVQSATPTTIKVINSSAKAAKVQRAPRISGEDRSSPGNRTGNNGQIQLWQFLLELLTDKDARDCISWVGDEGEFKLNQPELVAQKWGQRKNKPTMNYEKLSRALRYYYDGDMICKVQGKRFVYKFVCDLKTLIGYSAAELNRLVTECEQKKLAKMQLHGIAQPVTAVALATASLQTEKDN
# Outline: as §1
# ERG = molecular target: T4, ERG (Homo sapiens, UniProt P11308 1-479)
# T4 sequence: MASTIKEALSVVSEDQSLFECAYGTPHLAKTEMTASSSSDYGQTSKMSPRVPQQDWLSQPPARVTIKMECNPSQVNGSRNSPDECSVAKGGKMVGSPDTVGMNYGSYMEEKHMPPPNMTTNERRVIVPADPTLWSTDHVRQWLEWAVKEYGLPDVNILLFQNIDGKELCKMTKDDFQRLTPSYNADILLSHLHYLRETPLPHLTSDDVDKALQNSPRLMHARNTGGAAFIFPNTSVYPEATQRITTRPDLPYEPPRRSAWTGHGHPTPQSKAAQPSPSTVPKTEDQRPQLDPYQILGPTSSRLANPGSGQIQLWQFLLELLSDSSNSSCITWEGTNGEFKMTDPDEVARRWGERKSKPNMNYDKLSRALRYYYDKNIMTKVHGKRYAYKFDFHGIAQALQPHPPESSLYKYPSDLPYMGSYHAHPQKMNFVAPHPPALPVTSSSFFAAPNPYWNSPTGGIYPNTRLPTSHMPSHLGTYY
# Outline: as §1
# ELF1 = ELF1 (Homo sapiens, UniProt P32519 1-619)
# ELF1, sequence (P32519 whole entry): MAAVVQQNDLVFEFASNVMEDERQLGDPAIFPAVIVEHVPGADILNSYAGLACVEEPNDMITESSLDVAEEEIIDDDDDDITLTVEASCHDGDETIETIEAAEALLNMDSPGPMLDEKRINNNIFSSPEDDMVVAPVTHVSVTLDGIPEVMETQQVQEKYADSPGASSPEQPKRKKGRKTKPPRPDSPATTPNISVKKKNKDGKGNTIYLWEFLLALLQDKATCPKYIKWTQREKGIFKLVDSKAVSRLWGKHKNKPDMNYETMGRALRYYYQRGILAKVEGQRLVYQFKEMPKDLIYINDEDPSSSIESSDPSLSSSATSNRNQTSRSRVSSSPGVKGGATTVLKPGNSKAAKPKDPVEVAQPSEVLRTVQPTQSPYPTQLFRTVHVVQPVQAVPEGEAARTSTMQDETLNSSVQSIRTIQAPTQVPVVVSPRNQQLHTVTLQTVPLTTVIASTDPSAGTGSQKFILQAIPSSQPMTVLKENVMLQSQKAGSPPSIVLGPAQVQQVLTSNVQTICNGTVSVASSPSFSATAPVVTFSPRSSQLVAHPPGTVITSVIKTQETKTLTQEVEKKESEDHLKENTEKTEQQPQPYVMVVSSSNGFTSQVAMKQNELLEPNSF
# Outline: as §1
# EHF = molecular target: T5, EHF (Homo sapiens, UniProt Q9NZC4 1-300)
# T5 sequence: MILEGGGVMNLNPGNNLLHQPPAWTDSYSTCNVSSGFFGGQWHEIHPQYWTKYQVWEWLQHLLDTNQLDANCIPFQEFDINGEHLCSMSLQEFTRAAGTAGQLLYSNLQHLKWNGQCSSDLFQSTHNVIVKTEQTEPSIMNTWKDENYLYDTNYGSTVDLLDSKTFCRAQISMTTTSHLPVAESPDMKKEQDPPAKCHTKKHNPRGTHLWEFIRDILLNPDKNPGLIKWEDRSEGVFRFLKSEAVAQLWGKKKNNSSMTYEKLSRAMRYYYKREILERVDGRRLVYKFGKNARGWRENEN
# Outline: as §1
# SPIB = SPIB (Homo sapiens, UniProt Q01892 1-262)
# SPIB, sequence (Q01892 whole entry): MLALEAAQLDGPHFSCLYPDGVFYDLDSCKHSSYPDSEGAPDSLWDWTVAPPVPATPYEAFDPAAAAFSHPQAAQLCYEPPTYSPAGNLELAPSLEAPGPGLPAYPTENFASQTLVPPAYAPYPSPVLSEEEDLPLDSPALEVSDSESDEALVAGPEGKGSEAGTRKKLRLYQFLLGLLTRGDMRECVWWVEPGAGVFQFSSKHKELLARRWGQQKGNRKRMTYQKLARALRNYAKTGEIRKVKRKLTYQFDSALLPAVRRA
# Outline: as §1
# FEV = molecular target: T6, FEV (Homo sapiens, UniProt Q99581 1-238)
# T6 sequence: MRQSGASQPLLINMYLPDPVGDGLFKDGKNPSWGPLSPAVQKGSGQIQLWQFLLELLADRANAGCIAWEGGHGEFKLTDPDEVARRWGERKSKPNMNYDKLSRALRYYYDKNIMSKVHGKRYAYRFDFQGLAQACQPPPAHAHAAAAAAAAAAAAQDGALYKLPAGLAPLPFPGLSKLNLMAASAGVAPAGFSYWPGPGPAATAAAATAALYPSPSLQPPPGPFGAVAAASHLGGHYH
# Outline: as §1
# ETV5 = ETV5 (Homo sapiens, UniProt P41161 1-510)
# ETV5, sequence (P41161 whole entry): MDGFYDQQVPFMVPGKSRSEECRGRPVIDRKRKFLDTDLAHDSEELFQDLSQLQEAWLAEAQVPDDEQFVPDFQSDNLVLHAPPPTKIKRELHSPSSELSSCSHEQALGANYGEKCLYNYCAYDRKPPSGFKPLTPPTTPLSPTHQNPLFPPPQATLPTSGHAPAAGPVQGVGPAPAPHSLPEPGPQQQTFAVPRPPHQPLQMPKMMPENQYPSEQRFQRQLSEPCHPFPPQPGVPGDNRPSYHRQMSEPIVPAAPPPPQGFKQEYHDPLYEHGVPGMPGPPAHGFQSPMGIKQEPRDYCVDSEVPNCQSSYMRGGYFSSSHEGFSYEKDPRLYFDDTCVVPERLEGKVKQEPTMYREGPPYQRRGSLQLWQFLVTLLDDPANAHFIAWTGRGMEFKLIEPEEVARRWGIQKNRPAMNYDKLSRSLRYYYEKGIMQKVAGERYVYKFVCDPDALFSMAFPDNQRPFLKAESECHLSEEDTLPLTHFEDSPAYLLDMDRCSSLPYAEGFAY
# Outline: as §1
# ETV2 = molecular target: T7, ETV2 (Homo sapiens, UniProt O00321 1-342)
# T7 sequence: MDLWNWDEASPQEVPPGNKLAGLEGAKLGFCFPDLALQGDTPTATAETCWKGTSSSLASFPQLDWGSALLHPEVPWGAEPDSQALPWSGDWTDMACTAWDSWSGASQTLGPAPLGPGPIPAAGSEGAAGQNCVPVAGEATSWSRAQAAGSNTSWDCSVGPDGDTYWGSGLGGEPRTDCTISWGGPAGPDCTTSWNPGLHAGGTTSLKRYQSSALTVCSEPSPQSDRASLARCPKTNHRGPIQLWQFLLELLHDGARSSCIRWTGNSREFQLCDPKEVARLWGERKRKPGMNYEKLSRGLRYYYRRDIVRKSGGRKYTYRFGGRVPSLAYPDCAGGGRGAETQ
# Outline: as §1
# ELF3 = molecular target: T8, ELF3 (Homo sapiens, UniProt P78545 1-371)
# T8 sequence: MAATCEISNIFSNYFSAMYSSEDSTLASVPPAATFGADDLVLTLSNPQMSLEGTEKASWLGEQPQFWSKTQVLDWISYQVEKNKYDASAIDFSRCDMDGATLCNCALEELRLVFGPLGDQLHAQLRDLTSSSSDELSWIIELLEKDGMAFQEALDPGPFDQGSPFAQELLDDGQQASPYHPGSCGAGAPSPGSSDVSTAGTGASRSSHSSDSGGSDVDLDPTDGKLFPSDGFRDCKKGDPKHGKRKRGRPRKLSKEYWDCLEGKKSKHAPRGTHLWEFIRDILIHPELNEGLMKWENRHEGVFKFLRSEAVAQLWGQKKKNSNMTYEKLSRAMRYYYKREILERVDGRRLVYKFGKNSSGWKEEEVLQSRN
# Outline: as §1
# ETV1 = ETV1 (Homo sapiens, UniProt P50549 1-477)
# ETV1, sequence (P50549 whole entry): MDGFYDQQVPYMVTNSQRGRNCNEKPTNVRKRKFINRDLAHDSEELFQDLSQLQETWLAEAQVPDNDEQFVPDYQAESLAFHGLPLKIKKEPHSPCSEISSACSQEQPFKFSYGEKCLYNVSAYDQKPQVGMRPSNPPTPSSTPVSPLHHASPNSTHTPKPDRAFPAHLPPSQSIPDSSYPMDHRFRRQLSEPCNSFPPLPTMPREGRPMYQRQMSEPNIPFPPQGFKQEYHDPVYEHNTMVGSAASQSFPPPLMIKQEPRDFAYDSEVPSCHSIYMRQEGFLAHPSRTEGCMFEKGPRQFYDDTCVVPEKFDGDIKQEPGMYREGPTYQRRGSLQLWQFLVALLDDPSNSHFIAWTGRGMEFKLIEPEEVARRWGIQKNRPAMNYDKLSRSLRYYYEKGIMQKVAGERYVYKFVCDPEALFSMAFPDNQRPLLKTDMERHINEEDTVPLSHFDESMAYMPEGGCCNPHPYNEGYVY
# Outline: as §1
# ERF = molecular target: T9, ERF (Homo sapiens, UniProt P50548 1-548)
# T9 sequence: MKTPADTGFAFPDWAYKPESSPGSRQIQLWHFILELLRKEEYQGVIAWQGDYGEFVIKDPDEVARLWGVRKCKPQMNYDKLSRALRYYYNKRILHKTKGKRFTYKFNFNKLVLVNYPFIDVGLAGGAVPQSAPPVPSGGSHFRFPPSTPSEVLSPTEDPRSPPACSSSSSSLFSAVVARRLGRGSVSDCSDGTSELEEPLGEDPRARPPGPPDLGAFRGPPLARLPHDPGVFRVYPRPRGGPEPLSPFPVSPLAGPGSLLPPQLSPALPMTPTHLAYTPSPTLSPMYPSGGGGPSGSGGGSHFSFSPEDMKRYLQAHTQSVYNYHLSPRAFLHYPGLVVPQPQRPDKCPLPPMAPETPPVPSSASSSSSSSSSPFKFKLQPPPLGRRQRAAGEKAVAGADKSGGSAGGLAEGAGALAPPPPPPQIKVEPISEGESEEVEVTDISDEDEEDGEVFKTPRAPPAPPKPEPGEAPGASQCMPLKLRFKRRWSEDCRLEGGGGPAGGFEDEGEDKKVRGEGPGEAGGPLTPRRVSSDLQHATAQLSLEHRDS
# Outline: as §1
# ETV3L = molecular target: T10, ETV3L (Homo sapiens, UniProt Q6ZN32 1-361)
# T10 sequence: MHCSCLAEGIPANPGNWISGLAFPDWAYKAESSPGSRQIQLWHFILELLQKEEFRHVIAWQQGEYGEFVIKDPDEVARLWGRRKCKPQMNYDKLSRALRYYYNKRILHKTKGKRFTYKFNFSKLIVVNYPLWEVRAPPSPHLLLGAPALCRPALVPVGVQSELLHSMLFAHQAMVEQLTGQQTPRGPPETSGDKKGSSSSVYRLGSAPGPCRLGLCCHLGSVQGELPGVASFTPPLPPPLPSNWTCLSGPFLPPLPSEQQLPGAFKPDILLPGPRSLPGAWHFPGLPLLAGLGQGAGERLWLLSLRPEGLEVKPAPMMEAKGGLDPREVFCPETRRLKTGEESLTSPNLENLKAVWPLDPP
# Outline: as §1
# ETS2 = molecular target: T11, ETS2 (Homo sapiens, UniProt P15036 1-469)
# T11 sequence: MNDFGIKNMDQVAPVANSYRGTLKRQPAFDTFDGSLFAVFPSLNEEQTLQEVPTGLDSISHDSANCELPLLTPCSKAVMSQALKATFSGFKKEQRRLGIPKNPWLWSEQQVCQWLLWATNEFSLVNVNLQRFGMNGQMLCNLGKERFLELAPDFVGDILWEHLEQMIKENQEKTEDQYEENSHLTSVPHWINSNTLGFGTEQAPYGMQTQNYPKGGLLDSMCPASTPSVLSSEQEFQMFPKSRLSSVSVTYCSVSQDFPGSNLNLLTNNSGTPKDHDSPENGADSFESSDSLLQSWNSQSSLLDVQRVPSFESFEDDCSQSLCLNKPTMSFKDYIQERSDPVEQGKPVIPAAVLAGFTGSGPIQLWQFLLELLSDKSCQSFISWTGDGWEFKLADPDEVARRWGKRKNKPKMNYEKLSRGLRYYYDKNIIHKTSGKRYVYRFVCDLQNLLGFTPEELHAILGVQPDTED
# Outline: as §1
# ETV3 = molecular target: T12, ETV3 (Homo sapiens, UniProt P41162-2 1-143)
# T12 sequence: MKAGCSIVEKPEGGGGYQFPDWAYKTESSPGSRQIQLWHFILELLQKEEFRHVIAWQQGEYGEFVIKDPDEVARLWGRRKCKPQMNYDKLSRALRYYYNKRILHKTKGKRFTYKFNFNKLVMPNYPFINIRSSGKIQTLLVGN
# Outline: as §1
# ETV6 = ETV6 (Homo sapiens, UniProt P41212 1-452)
# ETV6, sequence (P41212 whole entry): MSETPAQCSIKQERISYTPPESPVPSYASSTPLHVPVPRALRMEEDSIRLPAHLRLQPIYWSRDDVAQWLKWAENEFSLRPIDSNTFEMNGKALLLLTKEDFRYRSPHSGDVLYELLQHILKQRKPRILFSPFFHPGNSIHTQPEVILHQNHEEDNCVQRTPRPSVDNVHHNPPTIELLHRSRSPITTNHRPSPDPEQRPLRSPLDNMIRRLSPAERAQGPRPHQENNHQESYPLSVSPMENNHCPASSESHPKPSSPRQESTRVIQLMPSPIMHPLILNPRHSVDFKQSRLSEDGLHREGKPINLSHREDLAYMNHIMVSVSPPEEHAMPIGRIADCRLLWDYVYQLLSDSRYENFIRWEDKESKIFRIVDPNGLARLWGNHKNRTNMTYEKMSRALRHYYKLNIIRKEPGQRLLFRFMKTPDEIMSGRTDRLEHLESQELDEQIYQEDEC
# Outline: as §1
sequence,measurement,setting,value
CAACCG,binding signal,FLI1,"1.11 fold enrichment (6-mer frequency, TF over GST control)"
same,binding signal,ELK1,"1.13 fold enrichment (6-mer frequency, TF over GST control)"
same,binding signal,GABPA,"1 fold enrichment (6-mer frequency, TF over GST control)"
same,binding signal,ERG,"1.11 fold enrichment (6-mer frequency, TF over GST control)"
same,binding signal,ELF1,"1.03 fold enrichment (6-mer frequency, TF over GST control)"
same,binding signal,EHF,"1.06 fold enrichment (6-mer frequency, TF over GST control)"
same,binding signal,SPIB,"1.15 fold enrichment (6-mer frequency, TF over GST control)"
same,binding signal,FEV,"1.28 fold enrichment (6-mer frequency, TF over GST control)"
same,binding signal,ETV5,"1.03 fold enrichment (6-mer frequency, TF over GST control)"
same,binding signal,ETV2,"1.08 fold enrichment (6-mer frequency, TF over GST control)"
same,binding signal,ELF3,"1.08 fold enrichment (6-mer frequency, TF over GST control)"
same,binding signal,ETV1,"1.06 fold enrichment (6-mer frequency, TF over GST control)"
same,binding signal,ERF,"1.03 fold enrichment (6-mer frequency, TF over GST control)"
same,binding signal,ETV3L,"1.09 fold enrichment (6-mer frequency, TF over GST control)"
same,binding signal,ETS2,"1.11 fold enrichment (6-mer frequency, TF over GST control)"
same,binding signal,ETV3,"1.08 fold enrichment (6-mer frequency, TF over GST control)"
same,binding signal,ETV6,"1.13 fold enrichment (6-mer frequency, TF over GST control)"
